Rows were chosen to be rich in hits. Some 19% of all compounds tested hit in one or more screens of this group.
TDP1 cell noCPT = qHTS for Inhibitors of human tyrosyl-DNA phosphodiesterase 1 (TDP1): qHTS in cells in absence of CPT | DT40 Tdp1-/- hTDP1 cells, no CPT, ATP luminescence, 48 h | AID 686978, 2013 | 420,000 compounds, 15% hits | Potency, µM (doses to about 46.2 µM), for inactives: at the highest dose activity change, negative = growth inhibition, most hits filed as inhibitors; further: nearly all actives have a fitted effect of over 55% in size
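Compound effects on proliferation are scored in DT40 Tdp1-/-;hTDP1 cells in the absence of CPT. ATP levels (CellTiter-Glo luminescence) are recorded after a ≥48 hr, 37 °C incubation.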
KB-3-1 tox = kills parental KB-3-1 adenocarcinoma cells; KB-3-1 viability, CellTiter-Glo ATP luminescence, 72 h; Potency, µM (series often up to 46.1 µM), actives largely listed as cytotoxic; 400,000 compounds, 1.4% hits; AID 1347075; further: nearly all actives have a fitted effect of over 60% in size
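Parental KB-3-1 viability, qHTS format: 72 h compound exposure, 37 °C; CellTiter-Glo; media-only wells and DMSO plates as controls; concentration-effect fits on corrected data.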
HT1080NT lethal = kills 2HG-producing HT-1080-NT fibrosarcoma cells; HT-1080-NT fibrosarcoma viability, CellTiter-Glo ATP luminescence, 48 h; AID 686970; 360,000 compounds, 1.6% hits; Potency, µM (doses to about 46.1 µM), inactives show at the highest dose activity, negative = less viability, most hits filed as cytotoxic;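 further: NT is the 2HG producing partner of a matched IDH1 knockdown line; 0% = DMSO-treated cells and -100% = media-only wells without cells; nearly all actives have a fitted effect of over 55% in size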
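A 48-hour cytotoxicity screen used HT-1080-NT cells plated 2 hours before compound delivery. ATP-based CellTiter-Glo luminescence measured viability, normalized to DMSO and no-cell controls.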
TDP1 cell CPT = DT40-hTDP1 cell growth loss with CPT; chicken DT40 Tdp1-/-;hTDP1 cells + 20 nM CPT, ATP luminescence, 48 h; Potency, µM (top dose mostly 46.2 µM), for inactives: top-dose activity change, negative = growth inhibition, usual class: inhibitors; 420,000 compounds, 12% hits; AID 686979; further: nearly all actives have a fitted effect of over 55% in size
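Cell growth measured by CellTiter-Glo luminescence after a minimum 48 h, 37 C compound exposure with 20 nM CPT in Tdp1-knockout DT40 cells stably expressing hTDP1, seeded 400/well; qHTS titration format.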
KB-V1 MDR tox = KB-V1 MDR subline cytotoxicity; KB-V1 MDR cells viability, CellTiter-Glo, 72 h; 400,000 compounds, 3.4% hits; Potency, µM (series often up to 46.1 µM), hits mostly cytotoxic; AID 1347076; further: nearly all actives have a fitted effect of over 60% in size
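In this primary screen, KB-V1 cells overexpressing P-gp are incubated with library compounds (lowest to highest concentration) for 72 h at 37 degrees C before a luminescent ATP viability read.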
HT1080 IDH1KD tx = toxicity to HT-1080 IDH1 knockdown cells (counter line); HT-1080 IDH1 knockdown viability, ATP luminescence, 48 h; Potency, µM (highest dose often 46.1 µM), without a hit: at the top dose activity, negative = toxicity, usual class: cytotoxic; 360,000 compounds, 2% hits; AID 686971;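 further: 0% = DMSO wells and -100% = cell-free medium wells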
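Using the IDH1-knockdown HT-1080 line run in the same batch and compound series as the NT line, viability after 48 h at 37 °C was determined by CellTiter-Glo luminescence and expressed as % activity.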
Starred values were filed as active, the others as inactive; i = inactive; u = inconclusive; x = no result shown. The call rests on the fitted dose curve; in most records, active means well fitted curve in the direction sought with a large enough effect; inconclusive means small, poorly fitted or top-dose-only effect, or another doubt; inactive means no such curve, though single readings can be large; an effect the other way counts as inactive or inconclusive. Unless noted, on the % scale 0 is the no-effect control and ±100 the full control effect; potency means the concentration at half of the fitted maximal effect.

SMILES	TDP1 cell noCPT	KB-3-1 tox	HT1080NT lethal	TDP1 cell CPT	KB-V1 MDR tox	HT1080 IDH1KD tx
CC1=C(CO)C(=O)OC([C@@H](C)C2CC[C@H]3C4C[C@H]5O[C@]56[C@@H](O)C=CC(=O)[C@]6(C)C4CC[C@]23C)C1 (stereo partly drawn)	1.3µM*	u	21µM*	1.5µM*	13µM*	18µM*
O=C1CCCN1C(=O)CSc1nnnn1-c1ccccc1	0%	i	-2%	-9%	i	8%
CCC(C)(C)C1CCC2(CC1)NC(=O)N(CC(=O)NCCc1c[nH]c3ccccc13)C2=O (stereo not drawn)	16µM*	u	-2%	16µM*	21µM*	-14%
COC(=O)c1cccc(S(=O)(=O)N(Cc2ccco2)Cc2cc3cc(OC)ccc3[nH]c2=O)c1	u	i	-28%	29µM*	16µM*	-28%
O=S(=O)(Nc1cc(F)ccc1F)c1ccc2[nH]c3c(c2c1)CCCCC3	u	i	x	u	i	x
Clc1cccc(Cl)c1CO/N=C/c1c(-c2ccccc2)nc2n1CCS2	21µM*	u	u	18µM*	13µM*	-30%
COc1cc(/C=C/c2nc(N)nc(-c3ccccc3O)n2)cc(OC)c1OC	10µM*	i	-29%	u	i	-28%
N#Cc1ccccc1S(=O)(=O)N1CCN(C(=O)C2CCCCC2)CC1	-5%	i	-5%	-5%	i	-2%
COc1cc(C(=O)NNC(=O)c2ccc3ccccc3n2)cc(OC)c1OC	u	u	u	u	i	u
CC(C)OCCCn1c(=O)c2ccccc2n2c(-c3cc(Cl)ccc3O)nnc12	18µM*	i	x	u	i	x
CCOC(=O)c1cnc2cc(-c3ccc(C(C)(C)C)cc3)nn2c1N	u	i	1%	u	i	-1%
CCOC(=O)C1(C)NC(c2ccccc2F)C2C(=O)N(c3cccc(C(C)=O)c3)C(=O)C21 (stereo not drawn)	18µM*	i	u	23µM*	i	-1%
COc1ccc(-n2nc3c(c2NC(=O)COc2cccc(OC)c2)CS(=O)(=O)C3)cc1	-2%	i	0%	3%	i	10%
COCCOC(=O)c1[nH]c2c(c1C)C(=O)CC(c1ccco1)C2 (stereo not drawn)	0.73µM*	1.2µM*	2.3µM*	1µM*	1.2µM*	1.6µM*
Fc1cccc(NC(=S)Nc2cccnc2)c1	u	i	7%	-17%	i	-1%
Cc1nc(Nc2cccc(Cl)c2)c2oc3ccccc3c2n1	21µM*	i	-26%	16µM*	i	u
Cc1c(C(=O)NCCSCc2c(F)cccc2Cl)cnn1-c1ccc(F)cc1	26µM*	i	5%	u	i	0%
Nc1ncnc2c1ncn2[C@@H]1O[C@H](CNCc2cccc(C#Cc3ccccc3)c2)[C@@H](O)[C@H]1O	u	i	-1%	15µM*	i	-1%
COCCCNC(=O)C[C@@H]1C[C@@]2(C(=O)OC)CCCCC=C2N(CCC2=CCCCC2)C1=O	16µM*	i	0%	u	i	-8%
COc1ccc(/C=N/NC(=O)c2ccoc2C)cc1COc1c(C)cccc1C	15µM*	u	4.6µM*	12µM*	u	5.2µM*
O=C(CN1C(=O)C2CCCCN2c2ccc(C(=O)N3CCCC3)cc21)NCc1ccccc1F (stereo not drawn)	-18%	i	x	u	i	x
CCCOc1cccc(-c2nn(-c3ccccc3)cc2/C=C(\C#N)C(=O)NCCCn2ccnc2)c1	u	i	-13%	u	18µM*	-21%
CCC1NC(=O)c2cc3ccccc3cc2-n2c1nc1cc(F)ccc1c2=O (stereo not drawn)	u	i	14%	-1%	u	3%
Cc1noc(C)c1COc1ccccc1C(=O)NC(C)c1ccc(Cl)cc1 (stereo not drawn)	u	i	6%	u	i	3%
C#CCOCCOCCOCCNc1nc(N2CCN(C(=O)CCCCCCCCCCNC(=O)[C@H](CCCCN)n3cc(CCO)nn3)CC2)nc(N2CCN(C(=O)CCCCCCCCCCNC(=O)[C@H](CCCCN)n3cc(C[C@@H](C)CC)nn3)CC2)n1	u	i	u	u	i	u
SMILES	TDP1 cell noCPT	KB-3-1 tox	HT1080NT lethal	TDP1 cell CPT	KB-V1 MDR tox	HT1080 IDH1KD tx
Cc1ccc(NC(=O)C(OC(=O)c2ccc(C=O)cc2)c2ccccc2)cc1Cl (stereo not drawn)	u	i	u	u	i	23µM*
COc1ccccc1-c1cc(C(=O)N/N=C\c2cnn(C)c2C)c2ccccc2n1	u	i	-7%	u	u	-5%
c1ccc(CCNc2nc(-c3ccccn3)cs2)cc1	7.3µM*	i	17%	u	i	12%
Cc1ccc(-c2noc(CNC(=O)c3ccc4c(c3)OCO4)n2)cc1	u	i	-27%	8%	i	-9%
COc1ccc2[nH]cc(C(=O)CN(C)CCc3ccc(OC)c(OC)c3)c2c1	21µM*	i	-15%	18µM*	i	-7%
COc1ccc(CCNc2oc(-c3ccccc3OC)nc2C#N)cc1	u	i	-20%	u	i	u
C/C=C\C(=O)Nc1cccc(C2=NOC3(C2)C[C@@H](C(N)=O)N(C(=O)c2ccccc2)C3)c1 (stereo partly drawn)	-11%	i	2%	-30%	i	-1%
O=C1c2ccccc2C(=O)N1CCCc1cn(C[C@H]2CC[C@H](Cn3cc(CCCN4C(=O)c5ccccc5C4=O)nn3)O2)nn1	u	i	-1%	-22%	i	-3%
O=C1OC(c2ccccc2)Cc2cc(C(=O)N3CCN(c4ccc(F)cc4)CC3)ccc21 (stereo not drawn)	u	i	-1%	18µM*	u	-18%
COc1cccc(N2CC(NC(=O)C3CCCCC3)CC2=O)c1 (stereo not drawn)	-2%	x	x	-29%	x	x
COCCn1c(SCC(=O)N2CCN(c3ccccc3)CC2)nc2c(c1=O)SC(C)C2 (stereo not drawn)	18µM*	i	-10%	21µM*	i	-1%
O=C(O)Cc1csc(-c2ccccc2)n1	-8%	i	8%	-8%	i	0%
Cc1ccc([C@H]2C[C@@H](O)[C@H](n3cc(COC(=O)c4ccccc4)nn3)CN2C(=O)c2cccs2)cc1	26µM*	i	-2%	u	i	-1%
COc1ccc(NC(=O)C2=C(C)Nc3ncnn3C2c2cccn2C)cc1 (stereo not drawn)	-5%	i	x	-4%	u	x
Cc1ccc(S(=O)(=O)Nc2ccc3c(c2)OCCO3)c(C)c1NS(C)(=O)=O	10µM*	i	-7%	u	u	-5%

Screening results: PubChem BioAssay, National Center for Advancing Translational Sciences (NCATS)
